SMN2 splice up = qHTS Assay for Enhancers of SMN2 Splice Variant Expression; HEK293 SMN2-luciferase splicing reporter, luminescence, 30-36 h; Potency, µM (doses to about 46.1 µM), for the others: at the highest dose activity change, positive = activation, most hits filed as activators; hit rate 2.8% among 210,000; note: % of control where 0% means no effect; nearly all actives have a fitted effect of over 55% in size
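HEK293 cells carry an SMN2 […]–luciferase reporter in which exon 7 inclusion puts luciferase in frame. Cells were plated 10-12 h before compound addition, then incubated 30-36 h at 37C. ONE-Glo luminescence was read; sodium butyrate at 4.5 mM final served as control.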
NPC1 prom act = qHTS Assay for NPC1 Promoter Activators; Huh7 NPC1 promoter luciferase reporter, 24 h; Potency, µM (highest dose often 9.22 µM), inactives show at the top dose activation, hits mostly activators; hit rate 2.4% among 320,000; AID 485313, 2010; note: % of control where 0% means no effect; nearly all actives have a fitted effect of over 60% in size
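Luminescence read-out of NPC1 promoter-driven luciferase in stably transfected Huh7 cells; compounds delivered in DMSO and left 24 h at 37C, 5% CO2, qHTS titration format.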
Luc counter = Counterscreen for Luciferase (Kinase-Glo TM) Inhibition; Potency, µM (top dose mostly 38.3 µM), for inactives: top-dose activity change, negative = inhibition, hits mostly inhibitors; Luciferin 4-monooxygenase (Photuris pensylvanica), Q27757; hit rate 0.28% among 200,000; Kinase-Glo luciferase, ATP luminescence, 8 min; AID 1379, 2008; note: % is set by controls: 0 for no effect and ±100 for the full control effect; nearly all actives have a fitted effect of over 60% in size
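Substrate mix (final 50 mM imidazole pH 7.2, 50 mM KCl, 7 mM MgCl2, 10 uM ATP, 0.01% Tween 20, 0.05% BSA) plus pin-tool compound, then Kinase-Glo detection mix; 8 min ambient, luminescence read.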
ELG1 genotox = qHTS screen for small molecules that induce genotoxicity in human embryonic kidney (HEK293T) cells expressing luciferase-tagged ELG1; hit rate 1.3% among 330,000; Potency, µM (doses to about 46 µM), without a hit: at the top dose activity change, positive = activation, hits mostly activators; HEK293T ELG1-luciferase reporter, luminescence, 16 h; AID 504466, 2011; note: % of control where 0% means no effect; nearly all actives have a fitted effect of over 60% in size
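Quantitative HTS format in 1536-well plates. HEK293T ELG1-luciferase reporter cells receive test compound and are incubated 16 hr at 37 °C, 5% CO2; ONE-Glo added, 30 min room temperature, then luminescence read.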
FLuc modulator = qHTS profiling assay for firefly luciferase inhibitor/activator using purifed enzyme and Km concentrations of substrates (counterscreen for miR-21 project); Luciferin 4-monooxygenase (Photinus pyralis), P08659; purified FLuc, Km substrates, luminescence inhibition; Potency, µM (doses to about 57.5 µM), inactives show top-dose activity change, negative = inhibition, most hits filed as inhibitors; hit rate 6.9% among 360,000; AID 588342, 2011;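 note: plate controls were vehicle for no effect and reference inhibitor for full effect; nearly all actives have a fitted effect of over 55% in size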
Target sequence (P08659 whole entry, looked up): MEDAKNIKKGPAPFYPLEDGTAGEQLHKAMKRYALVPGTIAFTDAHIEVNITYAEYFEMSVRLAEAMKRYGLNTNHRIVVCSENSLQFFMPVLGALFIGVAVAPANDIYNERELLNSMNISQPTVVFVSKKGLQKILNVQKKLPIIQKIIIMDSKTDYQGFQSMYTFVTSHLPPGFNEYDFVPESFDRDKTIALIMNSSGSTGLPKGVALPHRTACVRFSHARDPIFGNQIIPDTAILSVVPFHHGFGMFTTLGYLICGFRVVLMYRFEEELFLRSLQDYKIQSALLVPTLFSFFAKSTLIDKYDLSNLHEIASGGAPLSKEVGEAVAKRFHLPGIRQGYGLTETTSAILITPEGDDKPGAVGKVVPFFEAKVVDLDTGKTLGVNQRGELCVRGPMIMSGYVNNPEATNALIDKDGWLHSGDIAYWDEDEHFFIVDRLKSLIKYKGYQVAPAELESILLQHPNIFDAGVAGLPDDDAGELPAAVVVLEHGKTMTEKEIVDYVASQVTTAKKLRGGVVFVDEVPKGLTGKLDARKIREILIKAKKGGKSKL
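Purified P. pyralis luciferase (10nM final) with 10uM D-luciferin and 10uM ATP (Km levels) in 50mM Tris acetate pH 7.5, 10mM Mg acetate, 0.01% Tween-20, 0.05% BSA; qHTS 6-point titration, ~60 µM downward; luminescence read.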
Rab9 prom act = qHTS Assay for Rab9 Promoter Activators | hit rate 2.8% among 320,000 | AID 485297, 2010 | Potency, µM (top dose mostly 9.22 µM), without a hit: top-dose activation, negative = inhibition, hits mostly activators | Huh7 Rab9 promoter-luciferase reporter, luminescence, 24 h; note: % of control where 0% means no effect; nearly all actives have a fitted effect of over 60% in size
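Cell-based reporter: Huh7 stable for Rab9 promoter-driven luciferase, plated in reduced-serum medium with 10% FBS at 1500 cells/well, compound-treated 24 h at 37 °C, luminescence read after 10 min reagent.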
An asterisk follows results filed as active; ? = inconclusive; . = not tested or not shown; [ ] = remark or other dose. In the library only some 7.4% were active in any assay of this set; here they are far more common. Calls come from the whole dose curve; as a rule, active = well fitted curve in the direction sought with a large enough effect; inconclusive = small, poorly fitted or top-dose-only effect, or another doubt; inactive = no such curve, though single readings can be large; an effect the other way counts as inactive or inconclusive. Potency is the fitted concentration of half-maximal effect.

SMILES	SMN2 splice up	NPC1 prom act	Luc counter	ELG1 genotox	FLuc modulator	Rab9 prom act
O=C1NC(=S)S/C1=C\c1cc2ccccc2nc1N1CCCCC1	.	-4%	.	-15%	-1%	-3%
Cc1cc(Cl)ccc1NC(=O)CN1C(=O)CSc2ccc(S(=O)(=O)N(C)C)cc21	.	.	.	.	3%	.
COc1ccc2c(c1)c(=O)c(S(=O)(=O)c1ccccc1)cn2CC(=O)Nc1ccc(C)c(Cl)c1	13%	.	.	.	0%	.
O=C(NC(=S)Nc1ccccn1)c1ccc(-c2ccccc2)cc1	.	0.11µM*	.	?	1.5µM*	0.28µM*
Cc1cccc(OCC(=O)N2CCN(C(=O)Cc3ccccc3)CC2)c1	-7%	-3%	2%	-2%	3%	-2%
COc1ccc2nc(/N=C/c3c(C)[nH]n(-c4ccc(C)cc4C)c3=O)sc2c1	18%	0%	4%	9%	27µM*	17%
CN(Cc1cc(Br)cc(Br)c1N)C1CCCCC1	-12%	.	-3%	.	.	.
COCCNC(=O)CSc1nc2cc3c(cc2c(=O)n1Cc1ccc(C(=O)NCCc2ccc(OC)c(OC)c2)cc1)OCO3	.	.	.	.	-7%	.
Cc1cccc(C)c1OCC(=O)NCc1nnc(SCC(=O)NC2CCCCC2C)n1C (stereo not given)	22µM*	-1%	2%	2%	11%	1%
O=C(CSCc1ccccc1)N1CCN(c2ccc(F)cc2)CC1	-2%	13%	-3%	-2%	-18%	14%
Cc1ccc(-n2c(C)cc(C(=O)Cn3nc(C(=O)O)c4ccccc4c3=O)c2C)cc1	.	0%	.	4%	5.4µM*	8%
C/C(=N\NC(=O)c1cc(C)[nH]n1)c1cccs1	11µM*	1.1µM*	-23%	?	12µM*	0.32µM*
Oc1ccccc1/C=N/Nc1ccccc1	-4%	-3%	-8%	?	7.6µM*	26%
CCCCC/C=C\C/C=C\C/C=C\C=C\C(=O)CCCC(=O)O	11%	.	2%	.	.	.
CCn1c(=O)n(CC)c2cc(N3CCCCC3)c(NC(=O)Nc3cc(Cl)ccc3OC)cc21	.	.	.	.	-5%	.
Cc1cc(-c2nnco2)c(C)n1-c1ccc(F)cc1	0%	26%	0%	5%	17µM*	30%
CCC(C)NC(=O)Cn1c(=O)n(-c2cc(OC)cc(OC)c2)c(=O)c2ccccc21 (stereo not given)	5%	.	.	.	1%	.
CCc1ccc(NC(=O)Cn2cnc3sc(C)c(S(=O)(=O)N4CCN(c5ccccc5OC)CC4)c3c2=O)cc1	16%	.	.	.	4%	.
CC(NC(=O)C1CCN(C(=O)c2ccc(-n3ccc4ccccc43)s2)CC1)c1ccccc1 (stereo not given)	.	.	.	.	13µM*	.
Cc1nc(NCc2ccco2)c2c(C)c(C)sc2n1	3.2µM*	-17%	-3%	-27%	0%	-16%
Cc1ccc2nc(-c3c[nH]c4ccccc34)c(Nc3ccccc3)n2c1	11µM*	.	.	.	-11%	.
Cn1c(CNC(=O)CSc2nc(-c3ccccc3F)nc3cc(=O)[nH]n23)nc2ccccc21	.	.	.	.	1%	.
NC(=O)c1ccsc1NC(=O)c1cc(=O)c2ccccc2o1	10µM*	?	-11%	?	2.7µM*	1.8µM*
O=C(Nc1nc(-c2ccc(F)c(F)c2)cs1)C1=COCCO1	.	20%	.	4%	?	?
CC(=O)Cc1nsc(Nc2ccc(F)cc2)n1	24%	4%	0%	11%	-6%	19%
SMILES	SMN2 splice up	NPC1 prom act	Luc counter	ELG1 genotox	FLuc modulator	Rab9 prom act
CCOc1ccc(/C=C/c2nc3ccccc3n2S(=O)(=O)c2cccc(Cl)c2)cc1	5µM*	.	.	.	0.95µM*	.
O=C(Cc1ccccc1)Nc1ccc2c(c1)CCC2	.	?	1%	13%	?	?
O=C(CCCc1ccccc1)c1ccc2c(c1)OCCO2	-41%	-28%	-27%	?	0.076µM*	-21%
O=C(N/N=C/c1ccc(N2CCOCC2)s1)c1ccccc1Br	15%	10%	-2%	5%	?	26%
COc1ccc(C(=O)/C=C/Nc2cc(C)ccn2)cc1	.	0.4µM*	.	?	0.48µM*	0.32µM*
CC(=O)c1ccc(NS(=O)(=O)c2ccc3[nH]c(=O)[nH]c3c2)cc1	.	.	.	.	-19%	.
Brc1ccc2[nH]c3c(c2c1)CCC3	.	-4%	.	-3%	-3%	2%
O=C(Nc1cccc(S(=O)(=O)N2CCCCC2)c1)c1ccc(OCC2CCCO2)cc1 (stereo not given)	-67%	-5%	13%	-18%	15µM*	4%
COc1ccc(C(=O)N2CCC3(CCN(C)CC3)CC2)cc1	-5%	.	-1%	.	.	.
O=C(Nc1ccc(F)cc1)c1ccccc1F	7%	.	-10%	.	21µM*	.
O=C(Nc1ccccc1)Nc1cccc(Cl)c1Cl	-22%	21%	-5%	14%	11µM*	16%
COc1cccc(N=Cc2c(O)c3ccccc3oc2=O)c1	.	0%	.	0%	1.9µM*	6%
COc1ccc(-c2cnc3c(-c4ccc(F)cc4)cnn3c2N)cc1	.	0.4µM*	.	?	0.6µM*	0.32µM*
Cc1ccc(S(=O)(=O)n2c(N)nc3ccccc32)cc1	.	-1%	.	0%	0%	-6%
O=C(Nc1ccc2c(c1)C(=O)NC2=O)c1ccccc1	.	0%	.	1%	-2%	3%
Cc1ccc(C(=O)NC(=S)Nc2cc(-c3nc4ccccc4s3)ccc2C)cc1	8%	-3%	-6%	?	9.5µM*	29%
Cc1ccc(NCCC(=O)c2ccc(Cl)c(Cl)c2)cc1	-1%	1%	-5%	3%	-3%	12%
CCn1c(C)c(C2N3CC4(C)CN2CC(C)(C3)C4=O)c2ccccc21 (stereo not given)	0%	.	.	.	-3%	.
COc1cc(/C=C(\C#N)C(=O)c2c[nH]c3ccccc23)cc(OC)c1O	-46%	0%	-1%	4%	15µM*	-4%
C/C(=N\Nc1ccccc1[N+](=O)[O-])c1ccccc1O	.	8%	.	21µM*	5.4µM*	-1%
O=S(=O)(c1cc(Br)c(Br)s1)N1CCN(c2ccccc2)CC1	.	.	.	.	-2%	.
Cn1c(=O)c(-c2cc(Br)ccc2N)nc2ccccc21	19%	18%	-4%	?	24µM*	?
CCOc1ccc2nc(N3CCCC(C(=O)NCc4ccc(C)cc4)C3)sc2c1 (stereo not given)	16%	.	.	.	-19%	.
COc1ccc(Cl)cc1-c1ccc(C(=O)O)o1	.	.	-2%[39.9 µM]	.	.	.
COc1ccccc1N=NC1C(=O)N(C(N)=S)N=C1C (stereo not given)	.	-1%	.	-5%	?	1%
c1coc(-c2nnc(-c3cccs3)o2)c1	11µM*	?	-6%	?	?	?
O=C(O)C1CSC(c2coc3ccccc3c2=O)N1 (stereo not given)	19%	1%	-1%	1%	3%	-9%

Source: PubChem BioAssay
